KCNQ2 pot – potentiators of rat KCNQ2 potassium channel; O88943; CHO-K1 KCNQ2, FluxOR thallium flux fluorescence; active compounds read high; B-score at 10 µM; actives 0.54% (n = 310,000);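 active = fluorescence ratio B-score at least 3 SD of library B-scores, with initial fluorescence B-score within 3 of them, cut at about 5.3 in these data; same plate scores as AID 2156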;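 also: B-score of peak minus minimum over baseline fluorescence ratio after K+ and Tl+ stimulus; positive B-score means potentiation of KCNQ2 with more thallium influx and brighter signal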
Target sequence (O88943 whole entry, looked up): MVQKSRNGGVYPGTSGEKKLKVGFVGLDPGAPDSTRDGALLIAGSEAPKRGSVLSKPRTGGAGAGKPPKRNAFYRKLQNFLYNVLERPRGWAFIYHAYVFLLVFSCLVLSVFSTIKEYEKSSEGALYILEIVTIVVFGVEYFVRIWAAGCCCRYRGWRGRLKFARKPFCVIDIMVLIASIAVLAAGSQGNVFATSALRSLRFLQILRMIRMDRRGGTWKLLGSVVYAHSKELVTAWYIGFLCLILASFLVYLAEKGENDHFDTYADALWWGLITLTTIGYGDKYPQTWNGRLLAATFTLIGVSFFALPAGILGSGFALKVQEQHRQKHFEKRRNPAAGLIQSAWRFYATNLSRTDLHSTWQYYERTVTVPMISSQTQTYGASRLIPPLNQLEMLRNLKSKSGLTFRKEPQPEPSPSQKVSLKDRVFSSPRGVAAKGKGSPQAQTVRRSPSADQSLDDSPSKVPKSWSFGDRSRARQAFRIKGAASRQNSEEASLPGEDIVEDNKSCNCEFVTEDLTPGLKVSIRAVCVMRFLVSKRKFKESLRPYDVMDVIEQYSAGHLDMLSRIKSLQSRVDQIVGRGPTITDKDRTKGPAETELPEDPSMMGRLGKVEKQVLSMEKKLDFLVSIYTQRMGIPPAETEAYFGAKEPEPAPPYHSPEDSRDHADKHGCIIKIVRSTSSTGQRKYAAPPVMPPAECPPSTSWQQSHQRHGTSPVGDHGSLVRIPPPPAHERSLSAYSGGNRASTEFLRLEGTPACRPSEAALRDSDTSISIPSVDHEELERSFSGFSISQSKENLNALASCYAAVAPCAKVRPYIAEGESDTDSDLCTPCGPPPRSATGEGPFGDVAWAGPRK
KCNQ2 block – blocks the rat KCNQ2 potassium channel | O88943 | CHO-K1 KCNQ2, FluxOR thallium flux, 20 min; active compounds read low | B-score at 10 µM | actives 1.1% (n = 310,000) | AID 2156;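 active = fluorescence ratio B-score at most minus 3 library SDs, with starting brightness B-score within 2 library SDs, cut at about -5.5 in these data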
Starred values were filed as active, the others as inactive; i = inactive; . = not tested or not shown. Sampled rows, rich in hits. Any-hit rate of the full collection: about 1.6%.

SMILES	KCNQ2 pot	KCNQ2 block
COc1ccc2cc(C(=O)N3CCN(c4cccc(C)c4C)CC3)[nH]c2c1	-6.2	-6.2*
CCOC(=O)C1CCN(c2nc3ccccc3n2CC(=O)c2ccccc2)CC1	.	i
CCOC1=C/C(=C/c2c(N)n3nc(-c4ccccc4)sc3nc2=O)C=CC1=O	-6.9	-6.9*
O=C(Nc1cccc(Cl)c1)c1cccc(N2C(=O)C3CC=CCC3C2=O)c1 (stereo not given)	-6	-6*
CC(C)Cc1csc(NC(=O)c2ccc(Cl)cc2)c1C(=O)O	5.6*	i
CC1CCCC/C1=N/Nc1ccc([N+](=O)[O-])cc1[N+](=O)[O-] (stereo not given)	0.38	i
Cc1ccc(C(C)C)c(OCCCN(C)Cc2ccccc2)c1	.	i
CCCN(C(=O)CCSc1ccc(F)cc1)c1c(N)n(Cc2ccccc2)c(=O)[nH]c1=O	.	i
COC(=O)C(Cc1ccccc1)NC(=O)COc1ccc(C(C)(C)C)cc1 (stereo not given)	-5.6	-5.6*
C=CCN1C(=S)CC(c2ccccc2)=Nc2ccccc21	-6.7	-6.7*
Clc1ccc(CSC2=NCCCN2)cc1Cl	2.7	i
Cc1ccc(NC(=O)NC2=N/C(=C(/C#N)C(=O)N3CCCC3)c3ccccc32)cc1	-7	-7*
COc1ccc(CCNC(=O)C2Cc3ccccc3C(=O)O2)cc1 (stereo not given)	.	i
NC(=S)NN=C(Cc1ccccc1)Cc1ccccc1	-5.6	-5.6*
CCCCN(CCCC)C(=S)NC(=O)c1ccccc1Cl	19*	i
CCCCNc1c(-c2ccc(SC(C)CC)cc2)nc2ccccn12 (stereo not given)	-7.1	-7.1*
CCCOc1ccc(C(=O)NC2CCSc3ccccc32)cc1 (stereo not given)	.	i
CC(=C/c1ccccc1)/C=N/Nc1nc(N2CCCCC2)nc(N2CCCCC2)n1	.	i
CC1CCN(c2ccc(NC(=S)NC(=O)c3ccco3)cc2)CC1	3.9	i
O=C(NC(=S)N1CCOCC1)c1ccc(F)cc1	0.02	i
CC(C)Cn1cc(C(=O)N2CCC(C)CC2)c2c3ccccc3n(C)c2c1=O	-7	-7*
CCOc1ccc(S(=O)(=O)N(C)c2ccc(OCC(=O)Nc3nc4ccccc4s3)cc2)cc1	-5.9	-5.9*
CCCOc1ccc(OCCn2nc(C(=O)O)c3ccccc3c2=O)cc1	.	i
CC(Sc1nnc(Nc2ccccc2)s1)C(=O)NC1CCCc2ccccc21 (stereo not given)	.	i
Cc1cc(C)nc(N2CCCC(CCC(=O)NCc3ccc(F)c(F)c3)C2)n1 (stereo not given)	.	i
SMILES	KCNQ2 pot	KCNQ2 block
O=C(CSc1nc2[nH]ncc2c(=O)[nH]1)Nc1cccc(Cl)c1	.	i
O=[N+]([O-])c1cccc(-c2noc(-c3ccco3)n2)c1	0.3	i
CNC(=S)N/N=C/C1=CCC2CC1C2(C)C (stereo not given)	1.4	i
CN(C)CCCn1c(NC(=O)C2CCCCC2)nc2ccccc21	0.81	i
Cc1ccc(NC(=O)CSc2nnc(CSc3nc(C)cc(C)n3)n2Cc2ccco2)c(C)c1	-6.7	-6.7*
CCCCc1nc2sc3c(=O)n(N)cnc3c2c2c1CCC2	0.88	i
CC(C)CC(C(=O)NC1CCCC1)N(Cc1cccs1)C(=O)c1snc(C(N)=O)c1N (stereo not given)	-5.7	-5.7*
c1ccc(-c2onc(-c3ccco3)c2-c2ccc3c(c2)OCO3)cc1	-5.9	-5.9*
Cc1ccc(CS(=O)(=O)CCC(=O)NCc2ccccc2Cl)cc1	.	i
CCOC(=O)c1sc(NC(=O)c2ccncc2)c(C#N)c1C	0.3	i
CC1(C)CC(=O)C(=Cc2cn(CCC#N)nc2-c2ccc(F)cc2)C(=O)C1	6.5*	i
CC1Cc2c([nH]c3ccccc23)C(=O)N1 (stereo not given)	.	i
COc1ccc(CN(CCN(C)C)c2ccccn2)cc1	1.3	i
O=C1N(c2ccccc2)c2ccccc2C1(Cc1ccncc1)Cc1ccncc1	-5.6	-5.6*
Cc1cccc(NC(=O)CCN2CCCC(C)C2)c1 (stereo not given)	0.03	i
Cc1ccc(/C=N/n2c(-c3cccs3)n[nH]c2=S)cc1	1.8	i
CCOc1cc(CNCCCN2CCOCC2)cc(Br)c1OCc1ccccc1Cl	-5.9	-5.9*
COCCC1CCCCN1C(=O)c1ccc(OC2CCN(C(C)=O)CC2)c(OC)c1 (stereo not given)	.	i
Cc1ccc2cc(C(c3nnnn3C3CCCC3)N3CCN(c4ccccc4)CC3)c(=O)[nH]c2c1 (stereo not given)	.	i
Cc1ccc(CN2CCN(/N=C/c3ccc(C(F)(F)F)cc3)CC2)c(C)c1	.	i
Cc1ccc2c(CN3C(=O)NC4(CCCCC4)C3=O)cc(=O)oc2c1C	-6.6	-6.6*
CC1=CC(C)(C)N2C(=O)C3(SCC(=O)N3c3ccc(F)cc3)c3cc(C)cc1c32 (stereo not given)	-6	-6*
Cc1ccc(C(c2nnnn2C(C)(C)C)N(Cc2ccco2)Cc2cccs2)cc1 (stereo not given)	-6.2	-6.2*
O=C(Oc1ccc([N+](=O)[O-])cc1)c1cncc(Br)c1	0.49	i
CCOC(=O)[C@@H]1[C@H]2COc3cc(OC)ccc3[C@@H]2N2C(=O)N(c3ccc(F)cc3)C(=O)[C@]12C	.	i
SMILES	KCNQ2 pot	KCNQ2 block
O=C(COn1nnc2ccc(Cl)cc21)NC12CC3CC(CC(C3)C1)C2	-6.1	-6.1*
Cc1ccc(C(=O)OCC(=O)c2c[nH]c3ccccc23)cc1	0.98	i
CC1CCc2c(nc3ncnn3c2N2CCN(c3ccccc3)CC2)C1 (stereo not given)	1.3	i
C=CCOc1c(CNc2ccc(S(N)(=O)=O)cc2)cccc1OC	1.4	i
O=C(COc1ccc(Br)cc1Cl)NC1CCCCC1	0.71	i
CCOC(=O)c1c(N)sc(C(O)(C(F)(F)F)C(F)(F)F)c1-c1ccccc1	-7.2	-7.2*
CSc1ccccc1NC(=O)CSc1n[nH]c(N)n1	.	i
CC(C)C(=O)Nc1sc2c(c1-c1nc3ccccc3[nH]1)CCCC2	.	i
Cc1sc2ncn(CC(=O)NCC3COc4ccccc4O3)c(=O)c2c1S(=O)(=O)N1CCCCC1 (stereo not given)	1.3	i
Cc1ccc(S(=O)(=O)N2CCN(c3ccccc3)CC2)cc1C(=O)NC1CCCCC1	.	i
COc1ccc(C(=O)N(CCc2ccccc2)Cc2ccccc2)c(OC)n1	-7.7	-7.7*
CN(C)c1ccc(/C=N/n2c(-c3ccccc3Br)n[nH]c2=S)cc1	.	i
O=C(Nc1ccc(Cl)c(Cl)c1)Nc1ccc(Br)cc1F	.	i
Cc1ccc(F)cc1NCC(=O)Nc1ccc(Cl)cc1F	.	i
Cc1cc(C)n2nc(C(=O)Nc3cccc(S(=O)(=O)N(C)c4ccccc4)c3)nc2n1	0.43	i
CCc1nc2sccc2c(=O)n1N	0.9	i
COc1cc([N+](=O)[O-])ccc1NC(=O)NCC1CCN(Cc2ccc(Cl)cc2)CC1	-6.1	-6.1*
CN1C(=O)C(C)(C)c2cc(S(=O)(=O)N3CCCC(C(=O)NCc4ccc(Cl)cc4)C3)ccc21 (stereo not given)	.	i
O=C(Nc1cccnc1)c1ccc(-c2cc(Cl)ccc2Cl)o1	0.02	i
COC(=O)c1cc(=O)n(Cc2ccco2)c(=Nc2ccc(F)cc2)s1	-6	-6*
CCCOc1ccc(C(=O)N/N=C/c2c[nH]c3ccc(Br)cc23)cc1	0.13	i
CCCCNC(=O)CNC(=S)N(Cc1ccccc1F)C1CCCCC1	-6.8	-6.8*

Screens from PubChem BioAssay.
